About 83,000 compounds went through this panel and 20% of them were active in at least one assay; those are over-represented in the sample as a whole.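 Compound tested at a single concentration for 48 hours in 96-well plates; a percent growth value below 10 was scored as active.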 The source made the active and inactive calls.
Experiments:
Assay in all cases: NCI-60 one-dose screen, 48 h (100 = growth as untreated, 0 = no growth, -100 = all killed)
Settings in all cases: 10 µM unless noted
[1] = test system: DU-145 prostate
[2] = test system: K-562 leukemia
[3] = test system: MALME-3M melanoma
[4] = test system: MDA-MB-231 breast
[5] = test system: RXF 393 renal
[6] = test system: SF-268 CNS
[7] = test system: SF-295 CNS
[8] = test system: SF-539 CNS
[9] = test system: UACC-257 melanoma
[10] = test system: M14 melanoma

Measured: growth

COc1ccccc1/C=C/C1=C(C)CCC(c2ccccc2OC)C1C (stereo not given)
inactive: [2] 18.2% | [3] 80.9% | [4] 17.2% | [5] 28.5% | [6] 16.3% | [9] 57.9%
active: [1] -8.51% | [7] -45.9% | [8] 0.327% | [10] -10.7%

COc1ccc(NC(=O)c2ccc(Cl)cc2Cl)cc1
inactive: [1] 95.1% | [2] 99% | [3] 104% | [4] 109% | [5] 108% | [6] 100% | [7] 102% | [8] 98.9% | [9] 96.8% | [10] 93.3%

O=C(Nc1ncc(Cc2ccc(Cl)cc2)s1)c1ccc2c(c1)OCCO2
active: [2] 8.41% | [5] 3.74% | [8] -4.99%
inactive: [1] 16.6% | [3] 57.8% | [4] 10.9% | [6] 42.9% | [7] 11.7% | [9] 44.1% | [10] 17.3%

COc1ccc(C(=O)/C=C/c2ccc(C)cc2)cc1S(N)(=O)=O
active: [2] 3.04%
inactive: [1] 47.3% | [3] 96.9% | [4] 58.9% | [5] 74.4% | [6] 72.4% | [7] 91.3% | [8] 25% | [9] 83.2% | [10] 71.1%

CCN(CC)CCCNc1cc(OC)cc2cccnc12
inactive: [1] 105% | [2] 81.4% | [3] 133% | [4] 89.5% | [5] 96.5% | [6] 96.5% | [7] 105% | [8] 101% | [9] 107% | [10] 127%

COc1cc2nc3cc([N+](=O)[O-])ccc3c(NCCCNCCO)c2cc1OC
active: [1] -31.2% | [2] -19% | [3] -82.6% | [4] -54.5% | [5] -58.8% | [6] -46.8% | [7] -20.7% | [8] -36.2% | [9] -53.4% | [10] -66.5%

CN(C)CCCN(CCC1CCCCC1)CCC1CCCCC1
active: [3] -79.4% | [9] -65.3% | [10] -97.2%
inactive: [1] 80.9% | [2] 26% | [4] 19.4% | [5] 70.8% | [6] 75.2% | [7] 69.4% | [8] 49.6%

Cn1cc(-c2ccc3c(Nc4cccc(NC(=O)Nc5cccc(F)c5)c4)ncnc3c2)cn1
active: [2] 4.38% | [5] -13.9% | [7] -13.2%
inactive: [1] 41.8% | [3] 27.5% | [4] 41.8% | [6] 46.7% | [8] 20.4% | [9] 63.9% | [10] 41.3%

CC(=O)OCC(=O)O[C@@H]1C[C@]2(C(C)C)O[C@@]1(C)[C@@H]1CC[C@@H](C)[C@H]1[C@@H]2OC(=O)/C=C/c1ccccc1
active: [5] -2.3%
inactive: [1] 101% | [2] 67.5% | [3] 101% | [4] 82.9% | [6] 51.5% | [7] 88.8% | [8] 92.4% | [9] 92.5% | [10] 97.2%

O=C1NCCN1/N=C/c1c(Cl)n(Cc2ccc(Cl)cc2)c2ccccc12
inactive: [1] 89.4% | [2] 65.2% | [3] 150% | [4] 73.9% | [5] 69.4% | [6] 104% | [7] 74.2% | [8] 87.2% | [9] 64.6% | [10] 114%

COc1ccc2c(c1)c(-c1nc(-c3cn(C)c4ccncc34)cs1)cn2C
inactive: [6] 88.5% | [7] 55.3% | [8] 57.4% | [9] 114%
active: [1] -21.9% | [2] -48.9% | [3] -53.6% | [4] -61.2% | [5] -91.7% | [10] -90.3%

CC(=O)O[C@H]1C[C@@]2(C)[C@@H](C[C@@H](O)[C@H]3[C@@]4(C)CC[C@H](N5CCCC5)[C@@H](C)[C@@H]4CC[C@@]32C)/C1=C(\CCC=C(C)C)C(=O)O
inactive: [1] 105% | [2] 14.8% | [3] 95.6% | [4] 109% | [5] 98.9% | [6] 98.9% | [7] 96.3% | [8] 96.1% | [9] 98.1% | [10] 92.2%

CN(CCNc1ccc(C(=N)N)cc1)c1ccc(C(=N)N)cc1
inactive: [1] 66.6% | [2] 74.4% | [3] 84.7% | [4] 91.8% | [5] 109% | [6] 99.4% | [7] 54.3% | [8] 101% | [9] 55.1% | [10] 96.1%

O=C1NCCS(=O)(=O)/C1=C\C=C\c1cccc(C(F)(F)F)c1
inactive: [1] 29.4% | [2] 17.3% | [3] 29.9% | [4] 49.1% | [5] 35.5% | [6] 28.6% | [7] 82.7% | [8] 10.6% | [9] 38.6%
active: [10] 7.1%

Oc1cccc2c1NCCC2
inactive: [1] 34.8% | [2] 13.5% | [5] 43.9% | [6] 35.3% | [8] 26.4% | [9] 12.4% | [10] 31.4%
active: [3] -0.428% | [4] 6.35% | [7] 0.338%

Nc1n[nH]c2cccc(C#Cc3cccc(C(=O)Nc4ccc(Cl)c(C(F)(F)F)c4)c3)c12
active: [2] 6.22%
inactive: [1] 83.6% | [3] 14.9% | [4] 40.4% | [5] 66.9% | [6] 61.7% | [7] 66.6% | [8] 33.5% | [9] 48.2% | [10] 23%

C1=C2CCCC3=Cc4ccccc4OC23Oc2ccccc21
inactive: [1] 28.1% | [2] 15.3% | [3] 56.8% | [4] 43.5% | [6] 31.6% | [7] 11.3% | [9] 40.1% | [10] 19.2%
active: [5] 9.77% | [8] 7.81%

Cc1ccc(-c2nn(CC(=O)N3CCOCC3)c(N)c2C#N)cc1
inactive: [1] 111% | [2] 99.8% | [3] 104% | [4] 108% | [5] 110% | [6] 99% | [7] 102% | [8] 99.2% | [9] 107% | [10] 104%

CCOC(=O)c1ccc2c(c1)[n+](=O)c(C(C)=O)c(C(F)(F)F)n2[O-]
inactive: [4] 22.2% | [5] 31.6% | [7] 23% | [8] 29.7%
active: [1] -88.5% | [2] -76.7% | [3] -40% | [6] -51.8% | [9] -37.1% | [10] 8.64%

C#CCOC(=O)C(N)CSSCC(N)C(=O)O (stereo not given)
inactive: [1] 119% | [2] 108% | [3] 95.6% | [4] 105% | [5] 114% | [6] 100% | [7] 103% | [8] 90.8% | [9] 104% | [10] 100%

[2H]C([2H])([2H])Oc1c(F)cccc1/C=C/C(=O)/C=C(O)/C=C/c1cccc(F)c1OC([2H])([2H])[2H]
inactive: [1] 103% | [2] 107% | [3] 100% | [4] 109% | [5] 106% | [6] 90.5% | [7] 102% | [8] 101% | [9] 82.7% | [10] 92.9%

COc1cc(C)cc(-c2c(-c3cc(N4CC(O)C4)nc(-c4cccnc4)n3)cnn2C)c1
inactive: [1] 89.5% | [2] 80.1% | [3] 104% | [4] 55% | [5] 77.9% | [6] 98.5% | [7] 92.8% | [8] 94.3% | [9] 109% | [10] 90.6%

Nc1ncnc2c1N=C(c1ccc([N+](=O)[O-])cc1)CC(c1ccc3c(c1)OCO3)N2 (stereo not given)
inactive: [1] 94.6% | [2] 93.4% | [3] 107% | [4] 75% | [5] 75.6% | [6] 90.1% | [7] 67.5% | [8] 85.7% | [9] 116% | [10] 119%

Cn1cc(-c2nc(-c3c[nH]c4c(Cl)nccc34)cs2)c2ccccc21
inactive: [1] 92.6% | [2] 89.3% | [3] 113% | [4] 98.9% | [5] 90.4% | [6] 98.5% | [7] 103% | [8] 90.5% | [9] 71.8% | [10] 97.2%

CC/C(=C(/c1ccc(Cl)cc1)c1ccc(OCCN2CCCC2)cc1)c1ccccc1
active: [2] 4.31%
inactive: [1] 80.4% | [3] 68.8% | [4] 73.6% | [5] 55.2% | [6] 73.3% | [7] 79% | [8] 74.8% | [9] 74% | [10] 37.1%

O=C(Nc1ncc(Cc2ccc(Cl)cc2)s1)C1=NCCCCN1
inactive: [1] 105% | [2] 95.4% | [3] 102% | [4] 110% | [5] 119% | [6] 103% | [7] 102% | [8] 102% | [9] 108% | [10] 104%

From PubChem BioAssay (NCI)
